The supplement of paper PMC6897291
Where a name gives a salt, the structure may show the parent alone.

System: U-2932
Test: growth inhibition by drug plus 177Lu-lilotomab satetraxetan (1 - RLU/untreated control) (fraction); higher = stronger inhibition
Conditions: 10 nM; time (day): 4; 177Lu-lilotomab satetraxetan 1 ug/ml
Procedure, shortened: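 Plates pre-printed with the Selleck Cambridge Cancer Compound library at 10/100 nM (RIVA) or 10/1,000 nM (U-2932) received 3,000 cells/well. These cells had been washed after 18 h untreated or with a radiolabelled anti-CD37 antibody conjugate (~600 MBq/mg; 0.5 µg/ml RIVA, 1 µg/ml U-2932). Growth inhibition was obtained from RealTime-Glo luminescence in relation to untreated no-drug wells. Each daily read from day 3, taken after 1 h at 37°C, was converted as 1 − RLU/mean of 48 such wells per plate.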

Row | SMILES | growth inhibition by drug plus 177Lu-lilotomab satetraxetan
1 | O=C1CN2Cc3c(ccc(Cl)c3Cl)N=C2N1 [Anagrelide] | 0.141
2 | Cc1cc(Nc2cc(N3CCN(C)CC3)nc(/C=C/c3ccccc3)n2)n[nH]1 | -0.0973
3 | CCc1cc(Nc2nccc(-c3c(-c4ccc(OC)c(C(=O)Nc5c(F)cccc5F)c4)nc4ccccn34)n2)c(OC)cc1N1CCC(N2CCN(S(C)(=O)=O)CC2)CC1 | 0.0169
4 | O=C1CN2Cc3c(ccc(Cl)c3Cl)N=C2N1 [Anagrelide hydrochloride] | 0.119
5 | O=C(NCCCNc1nc(Nc2cccc(NC(=O)N3CCCC3)c2)ncc1I)c1cccs1 | 0.238
6 | CCC[C@H](NC(=O)/C(C#N)=C/c1cccc(Br)n1)c1ccccc1 | 0.1
7 | COc1cc2nc(N3CCCN(C)CC3)nc(NC3CCN(Cc4ccccc4)CC3)c2cc1OC | 0.135
8 | C#Cc1cccc(Nc2ncnc3cc(OCCOC)c(OCCOC)cc23)c1 [Erlotinib HCl] | 0.2
9 | CN(C)c1ccccc1CN1CCCN(Cc2ccccc2N(C)C)C1c1ccncc1 | -0.00857
10 | COc1cc2c(NC3CCN(C)CC3)nc(N3CCCN(C)CC3)nc2cc1OCCCN(C)C | -0.0119
11 | COc1ccc(COc2cc3oc(=O)c4cc(C(C)O)ccc4c3cc2OC)cc1 (stereo not drawn) [Palomid 529] | 0.00126
12 | CO[C@@H](C(=O)N1Cc2[nH]nc(NC(=O)c3ccc(N4CCN(C)CC4)cc3)c2C1)c1ccccc1 | 0.0748
13 | Cn1cc(C2=C(c3ccc(Cl)cc3Cl)C(=O)NC2=O)c2ccccc21 | 0.00483
14 | CCc1ccc(CCOc2ccc(CC3SC(=O)NC3=O)cc2)nc1 (stereo not drawn) [Pioglitazone (Actos)] | -0.0372
15 | O=C(O)C1(C(=O)O)CCC1.[NH2-].[NH2-].[Pt+2] [Carboplatin] | 0.0327
16 | CS(=O)(=O)c1ccc(C(=O)Nc2ccc(Cl)c(-c3ccccn3)c2)c(Cl)c1 [Vismodegib (GDC-0449)] | 0.116
17 | OCCn1cc(-c2ccc3c(c2)CC/C3=N\O)c(-c2ccncc2)n1 | 0.0536
18 | CC[C@@H]1C(=O)N(C)c2cnc(Nc3ccc(C(=O)NC4CCN(C)CC4)cc3OC)nc2N1C1CCCC1 | 0.856
19 | CC[C@]1(O)C[C@H]2CN(CCc3c([nH]c4ccccc34)[C@@](C(=O)OC)(c3cc4c(cc3OC)N(C=O)[C@H]3[C@@](O)(C(=O)OC)[C@H](OC(C)=O)[C@]5(CC)C=CCN6CC[C@]43[C@@H]65)C2)C1 [Vincristine] | 0.97
20 | CC(C)(C)c1ccc(S(=O)(=O)/C=C/C#N)cc1 | 0.0216
21 | Cc1cn(-c2cc(NC(=O)c3ccc(C)c(Nc4nccc(-c5cccnc5)n4)c3)cc(C(F)(F)F)c2)cn1 [Nilotinib (AMN-107)] | -0.0287
22 | CC(C)(C#N)c1cc(Cn2cncn2)cc(C(C)(C)C#N)c1 [Anastrozole] | 0.039
23 | C=CCn1c(=O)c2cnc(Nc3ccc(N4CCN(C)CC4)cc3)nc2n1-c1cccc(C(C)(C)O)n1 | 0.0521
24 | Cn1cnc(N)c2ncnc1-2 [3-Methyladenine] | 0.0789
25 | CCc1c2c(nc3ccc(OC(=O)N4CCC(N5CCCCC5)CC4)cc13)-c1cc3c(c(=O)n1C2)COC(=O)[C@]3(O)CC [Irinotecan HCl Trihydrate (Campto)] | 0.04

Same assay, conditions: 10 nM; time (day): 5; 177Lu-lilotomab satetraxetan 1 ug/ml

Row | SMILES | growth inhibition by drug plus 177Lu-lilotomab satetraxetan
26 | CNCc1ccc(-c2[nH]c3cc(F)cc4c3c2CCNC4=O)cc1 | 0.0882
27 | O=C(O)c1ccc(-c2c[nH]c3ncc(-c4ccccc4)cc23)cc1C1CCCC1 | -0.00811
28 | CC(=O)c1c(C)c2cnc(Nc3ccc(N4CCNCC4)cn3)nc2n(C2CCCC2)c1=O | 0.0227
29 | CCN(CC)CCCCNc1ncc2cc(-c3cc(OC)cc(OC)c3)c(NC(=O)NC(C)(C)C)nc2n1 | 0.0568
30 | CCC(C)(C)C(=O)O[C@H]1C[C@@H](C)C=C2C=C[C@H](C)[C@H](CC[C@@H]3C[C@@H](O)CC(=O)O3)[C@H]21 [Simvastatin (Zocor)] | -0.00846
31 | CC[C@H](Nc1ncnc2[nH]cnc12)c1nc2cccc(F)c2c(=O)n1-c1ccccc1 | -0.0592
32 | CC(C=CC(=O)NO)=CC(C)C(=O)c1ccc(N(C)C)cc1 (stereo not drawn) [Trichostatin A (TSA)] | 0.0335
33 | COc1ccc2c3n(c(=NC(=O)c4cccnc4)nc2c1OC)CCN3 | 0.0894
34 | NC(=O)c1ccc(-c2nc(-c3ccccn3)c(-c3ccc4c(c3)OCO4)[nH]2)cc1 | 0.164
35 | CNC(=O)c1cc(Oc2ccc(NC(=O)Nc3ccc(Cl)c(C(F)(F)F)c3)c(F)c2)ccn1 [Regorafenib (BAY 73-4506)] | 0.283
36 | Cc1cnc(Nc2ccc(OCCN3CCCC3)cc2)nc1Nc1cccc(S(=O)(=O)NC(C)(C)C)c1 | -0.0161
37 | CCOc1ccc(Nc2nc(-c3c(C)nc4ccccn34)cs2)cc1 | 0.267
38 | CC(C)C[C@H](NC(=O)[C@H](Cc1ccccc1)NC(=O)c1cnccn1)B(O)O [Bortezomib (Velcade)] | 0.976
39 | O=C1CN2Cc3c(ccc(Cl)c3Cl)N=C2N1 [Anagrelide] | 0.208
40 | Cc1cc(Nc2cc(N3CCN(C)CC3)nc(/C=C/c3ccccc3)n2)n[nH]1 | -0.0755
41 | CCc1cc(Nc2nccc(-c3c(-c4ccc(OC)c(C(=O)Nc5c(F)cccc5F)c4)nc4ccccn34)n2)c(OC)cc1N1CCC(N2CCN(S(C)(=O)=O)CC2)CC1 | 0.0318
42 | O=C1CN2Cc3c(ccc(Cl)c3Cl)N=C2N1 [Anagrelide hydrochloride] | 0.141
43 | O=C(NCCCNc1nc(Nc2cccc(NC(=O)N3CCCC3)c2)ncc1I)c1cccs1 | 0.304
44 | CCC[C@H](NC(=O)/C(C#N)=C/c1cccc(Br)n1)c1ccccc1 | 0.129

Row | SMILES | growth inhibition by drug plus 177Lu-lilotomab satetraxetan
45 | COc1cc2nc(N3CCCN(C)CC3)nc(NC3CCN(Cc4ccccc4)CC3)c2cc1OC | 0.169
46 | C#Cc1cccc(Nc2ncnc3cc(OCCOC)c(OCCOC)cc23)c1 [Erlotinib HCl] | 0.208
47 | CN(C)c1ccccc1CN1CCCN(Cc2ccccc2N(C)C)C1c1ccncc1 | 0.0315
48 | COc1cc2c(NC3CCN(C)CC3)nc(N3CCCN(C)CC3)nc2cc1OCCCN(C)C | 0.0125
49 | COc1ccc(COc2cc3oc(=O)c4cc(C(C)O)ccc4c3cc2OC)cc1 (stereo not drawn) [Palomid 529] | 0.0363
50 | CO[C@@H](C(=O)N1Cc2[nH]nc(NC(=O)c3ccc(N4CCN(C)CC4)cc3)c2C1)c1ccccc1 | 0.116
51 | Cn1cc(C2=C(c3ccc(Cl)cc3Cl)C(=O)NC2=O)c2ccccc21 | 0.017
52 | CCc1ccc(CCOc2ccc(CC3SC(=O)NC3=O)cc2)nc1 (stereo not drawn) [Pioglitazone (Actos)] | 0.0193
53 | O=C(O)C1(C(=O)O)CCC1.[NH2-].[NH2-].[Pt+2] [Carboplatin] | 0.0748
54 | CS(=O)(=O)c1ccc(C(=O)Nc2ccc(Cl)c(-c3ccccn3)c2)c(Cl)c1 [Vismodegib (GDC-0449)] | 0.202
55 | OCCn1cc(-c2ccc3c(c2)CC/C3=N\O)c(-c2ccncc2)n1 | 0.0736
56 | CC[C@@H]1C(=O)N(C)c2cnc(Nc3ccc(C(=O)NC4CCN(C)CC4)cc3OC)nc2N1C1CCCC1 | 0.903
57 | CC[C@]1(O)C[C@H]2CN(CCc3c([nH]c4ccccc34)[C@@](C(=O)OC)(c3cc4c(cc3OC)N(C=O)[C@H]3[C@@](O)(C(=O)OC)[C@H](OC(C)=O)[C@]5(CC)C=CCN6CC[C@]43[C@@H]65)C2)C1 [Vincristine] | 0.978
58 | CC(C)(C)c1ccc(S(=O)(=O)/C=C/C#N)cc1 | 0.0584
59 | Cc1cn(-c2cc(NC(=O)c3ccc(C)c(Nc4nccc(-c5cccnc5)n4)c3)cc(C(F)(F)F)c2)cn1 [Nilotinib (AMN-107)] | -0.0436
60 | CC(C)(C#N)c1cc(Cn2cncn2)cc(C(C)(C)C#N)c1 [Anastrozole] | 0.0695
61 | C=CCn1c(=O)c2cnc(Nc3ccc(N4CCN(C)CC4)cc3)nc2n1-c1cccc(C(C)(C)O)n1 | 0.116
62 | Cn1cnc(N)c2ncnc1-2 [3-Methyladenine] | 0.12
63 | CCc1c2c(nc3ccc(OC(=O)N4CCC(N5CCCCC5)CC4)cc13)-c1cc3c(c(=O)n1C2)COC(=O)[C@]3(O)CC [Irinotecan HCl Trihydrate (Campto)] | 0.0458
